# Columns and labels:
# Experiment in all cases: DAPPL (digital affinity profiling via proximity ligation, sequencing); 10 mM Tris-HCl pH 7.5, 50 mM NaCl, 1 mM DTT, 4% glycerol, room temperature, 30 min; GST-TFs on glutathione beads, 16-mer random dsDNA library, 0.1% formaldehyde crosslink after washing; high values mean tight binding
# Conditions in all cases: protein: recombinant; tags: N-terminal GST; dsDNA, one strand shown
# FLI1 = molecular target: T1, FLI1 (Homo sapiens, UniProt Q01543 1-452)
# T1 sequence: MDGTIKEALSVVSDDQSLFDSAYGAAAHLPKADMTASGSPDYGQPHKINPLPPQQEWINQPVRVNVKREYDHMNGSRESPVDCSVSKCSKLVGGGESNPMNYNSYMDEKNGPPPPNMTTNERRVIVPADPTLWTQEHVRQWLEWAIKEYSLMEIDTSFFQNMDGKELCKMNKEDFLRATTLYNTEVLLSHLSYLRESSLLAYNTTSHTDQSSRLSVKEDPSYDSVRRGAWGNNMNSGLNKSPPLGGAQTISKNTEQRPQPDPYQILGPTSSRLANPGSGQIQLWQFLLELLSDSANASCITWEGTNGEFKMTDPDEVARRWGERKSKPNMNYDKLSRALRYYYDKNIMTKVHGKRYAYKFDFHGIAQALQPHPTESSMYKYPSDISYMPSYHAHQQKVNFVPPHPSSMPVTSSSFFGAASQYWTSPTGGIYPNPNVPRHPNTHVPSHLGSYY
# How it was run: (§1)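 Human transcription factors fused to GST were expressed in yeast, captured on glutathione beads, given DNA barcodes and pooled with a GST-only negative control. Pools were incubated with 200 nmole of a 16-mer random double-stranded DNA library in Tris/NaCl/DTT/glycerol buffer at room temperature for 30 min. They were then washed, crosslinked with 0.1% formaldehyde, proximity-ligated (BsaI/T4 ligase, 1 h, 37 °C), PCR-amplified and sequenced on an Illumina NextSeq500. Binding signal is each 6-mer's read frequency for a factor divided by its frequency for the GST control.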
# ELK1 = molecular target: T2, ELK1 (Homo sapiens, UniProt P19419 1-428)
# T2 sequence: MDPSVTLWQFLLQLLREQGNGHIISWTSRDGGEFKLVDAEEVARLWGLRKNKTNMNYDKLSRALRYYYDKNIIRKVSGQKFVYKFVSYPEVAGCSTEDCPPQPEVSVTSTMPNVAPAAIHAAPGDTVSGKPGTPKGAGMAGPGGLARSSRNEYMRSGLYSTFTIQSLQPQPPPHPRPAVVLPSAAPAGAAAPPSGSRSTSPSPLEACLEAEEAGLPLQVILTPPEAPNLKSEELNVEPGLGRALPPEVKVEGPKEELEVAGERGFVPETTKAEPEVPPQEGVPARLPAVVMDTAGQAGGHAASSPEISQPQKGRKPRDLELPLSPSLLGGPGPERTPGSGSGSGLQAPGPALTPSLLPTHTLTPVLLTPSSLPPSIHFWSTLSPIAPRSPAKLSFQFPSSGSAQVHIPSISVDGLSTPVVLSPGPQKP
# How it was run: as §1
# GABPA = molecular target: T3, GABPA (Homo sapiens, UniProt Q06546 1-454)
# T3 sequence: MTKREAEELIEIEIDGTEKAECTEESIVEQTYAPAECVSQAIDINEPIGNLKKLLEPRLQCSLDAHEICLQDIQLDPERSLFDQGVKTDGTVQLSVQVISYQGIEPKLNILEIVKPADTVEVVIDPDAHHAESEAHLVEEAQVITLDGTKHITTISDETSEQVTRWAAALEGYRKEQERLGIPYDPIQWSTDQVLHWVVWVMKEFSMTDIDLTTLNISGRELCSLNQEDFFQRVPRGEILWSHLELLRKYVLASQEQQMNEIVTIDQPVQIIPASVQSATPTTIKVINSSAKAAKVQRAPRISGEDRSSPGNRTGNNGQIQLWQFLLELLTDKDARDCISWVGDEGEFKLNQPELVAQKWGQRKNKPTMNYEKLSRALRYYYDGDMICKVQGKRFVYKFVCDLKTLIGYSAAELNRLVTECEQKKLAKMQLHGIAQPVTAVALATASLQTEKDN
# How it was run: as §1
# ERG = molecular target: T4, ERG (Homo sapiens, UniProt P11308 1-479)
# T4 sequence: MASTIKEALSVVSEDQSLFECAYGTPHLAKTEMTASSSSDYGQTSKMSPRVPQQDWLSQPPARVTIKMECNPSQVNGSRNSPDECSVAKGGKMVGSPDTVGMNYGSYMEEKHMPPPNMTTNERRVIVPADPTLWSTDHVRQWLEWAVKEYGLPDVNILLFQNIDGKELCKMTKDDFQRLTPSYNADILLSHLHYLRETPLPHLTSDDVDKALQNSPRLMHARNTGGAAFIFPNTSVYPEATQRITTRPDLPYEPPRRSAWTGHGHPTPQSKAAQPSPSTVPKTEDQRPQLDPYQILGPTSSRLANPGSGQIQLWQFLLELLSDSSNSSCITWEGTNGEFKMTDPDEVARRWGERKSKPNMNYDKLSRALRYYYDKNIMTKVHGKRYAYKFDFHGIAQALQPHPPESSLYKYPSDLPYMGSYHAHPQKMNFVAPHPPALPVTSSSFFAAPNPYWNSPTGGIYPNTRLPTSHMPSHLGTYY
# How it was run: as §1
# ELF1 = ELF1 (Homo sapiens, UniProt P32519 1-619)
# ELF1, sequence (P32519 whole entry): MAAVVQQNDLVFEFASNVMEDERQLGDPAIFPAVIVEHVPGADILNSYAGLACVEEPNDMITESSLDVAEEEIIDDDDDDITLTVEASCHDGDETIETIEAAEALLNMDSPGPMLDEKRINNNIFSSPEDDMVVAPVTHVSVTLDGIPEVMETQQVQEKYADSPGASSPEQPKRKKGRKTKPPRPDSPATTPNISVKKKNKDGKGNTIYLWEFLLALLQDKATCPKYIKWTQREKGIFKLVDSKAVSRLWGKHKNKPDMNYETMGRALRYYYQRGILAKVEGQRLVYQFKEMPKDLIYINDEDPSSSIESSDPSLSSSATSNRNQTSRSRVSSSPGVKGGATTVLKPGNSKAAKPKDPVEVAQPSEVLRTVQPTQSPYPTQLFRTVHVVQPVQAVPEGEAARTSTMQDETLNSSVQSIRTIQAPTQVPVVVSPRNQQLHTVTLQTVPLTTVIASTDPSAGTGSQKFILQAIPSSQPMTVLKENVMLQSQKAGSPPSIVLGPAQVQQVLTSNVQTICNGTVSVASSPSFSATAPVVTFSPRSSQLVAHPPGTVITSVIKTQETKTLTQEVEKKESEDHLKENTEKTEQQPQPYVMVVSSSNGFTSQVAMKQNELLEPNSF
# How it was run: as §1
# EHF = molecular target: T5, EHF (Homo sapiens, UniProt Q9NZC4 1-300)
# T5 sequence: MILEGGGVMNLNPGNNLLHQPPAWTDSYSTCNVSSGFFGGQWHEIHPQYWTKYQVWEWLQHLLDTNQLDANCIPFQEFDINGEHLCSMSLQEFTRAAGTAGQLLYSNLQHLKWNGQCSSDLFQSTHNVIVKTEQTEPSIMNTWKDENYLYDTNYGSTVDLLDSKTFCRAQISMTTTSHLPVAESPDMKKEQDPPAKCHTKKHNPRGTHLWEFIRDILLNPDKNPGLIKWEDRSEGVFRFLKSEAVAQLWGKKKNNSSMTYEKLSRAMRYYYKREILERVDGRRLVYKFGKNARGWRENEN
# How it was run: as §1
# SPI1 = SPI1 (Homo sapiens, UniProt P17947 1-270)
# How it was run: as §1
# SPIB = SPIB (Homo sapiens, UniProt Q01892 1-262)
# SPIB, sequence (Q01892 whole entry): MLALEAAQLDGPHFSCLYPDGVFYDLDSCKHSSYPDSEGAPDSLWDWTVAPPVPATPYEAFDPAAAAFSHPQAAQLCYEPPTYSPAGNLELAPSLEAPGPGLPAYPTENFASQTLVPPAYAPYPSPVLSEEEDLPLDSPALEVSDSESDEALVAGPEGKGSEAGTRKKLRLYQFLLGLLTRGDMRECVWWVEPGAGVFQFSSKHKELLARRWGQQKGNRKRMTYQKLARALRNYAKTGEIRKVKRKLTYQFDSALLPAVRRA
# How it was run: as §1
# ELK3 = molecular target: T6, ELK3 (Homo sapiens, UniProt P41970 1-407)
# T6 sequence: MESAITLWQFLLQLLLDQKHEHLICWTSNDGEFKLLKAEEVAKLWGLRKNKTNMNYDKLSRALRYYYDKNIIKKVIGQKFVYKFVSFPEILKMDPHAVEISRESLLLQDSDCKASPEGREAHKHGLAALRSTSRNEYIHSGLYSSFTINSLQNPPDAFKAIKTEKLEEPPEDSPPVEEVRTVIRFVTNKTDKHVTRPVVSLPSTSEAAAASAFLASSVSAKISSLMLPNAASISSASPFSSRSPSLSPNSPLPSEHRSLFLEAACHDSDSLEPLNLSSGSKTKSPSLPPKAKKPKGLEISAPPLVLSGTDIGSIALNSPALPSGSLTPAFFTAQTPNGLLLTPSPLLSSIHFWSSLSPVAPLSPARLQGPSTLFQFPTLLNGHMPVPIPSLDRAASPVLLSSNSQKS
# How it was run: as §1
# FEV = molecular target: T7, FEV (Homo sapiens, UniProt Q99581 1-238)
# T7 sequence: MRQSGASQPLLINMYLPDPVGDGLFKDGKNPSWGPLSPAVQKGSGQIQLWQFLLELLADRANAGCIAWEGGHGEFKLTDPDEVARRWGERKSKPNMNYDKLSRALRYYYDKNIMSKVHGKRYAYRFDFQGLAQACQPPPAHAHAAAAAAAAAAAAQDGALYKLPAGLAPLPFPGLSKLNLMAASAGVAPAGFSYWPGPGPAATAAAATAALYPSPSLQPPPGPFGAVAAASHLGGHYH
# How it was run: as §1
# ETV5 = ETV5 (Homo sapiens, UniProt P41161 1-510)
# ETV5, sequence (P41161 whole entry): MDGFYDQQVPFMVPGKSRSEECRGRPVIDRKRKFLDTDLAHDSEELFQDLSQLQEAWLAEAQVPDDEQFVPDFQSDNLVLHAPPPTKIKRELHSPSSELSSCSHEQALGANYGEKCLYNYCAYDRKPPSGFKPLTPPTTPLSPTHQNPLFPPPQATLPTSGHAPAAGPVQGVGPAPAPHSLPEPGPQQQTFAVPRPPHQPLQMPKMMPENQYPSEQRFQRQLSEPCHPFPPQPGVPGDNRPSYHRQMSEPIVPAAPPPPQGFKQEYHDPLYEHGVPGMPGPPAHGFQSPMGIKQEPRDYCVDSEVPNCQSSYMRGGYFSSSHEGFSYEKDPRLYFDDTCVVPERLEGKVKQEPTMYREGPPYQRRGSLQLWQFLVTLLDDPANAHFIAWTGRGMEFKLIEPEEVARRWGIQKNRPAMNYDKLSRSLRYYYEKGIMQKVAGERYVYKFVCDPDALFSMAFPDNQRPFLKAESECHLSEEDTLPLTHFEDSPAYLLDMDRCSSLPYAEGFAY
# How it was run: as §1
# SPIC = molecular target: T8, SPIC (Homo sapiens, UniProt Q8N5J4 1-248)
# T8 sequence: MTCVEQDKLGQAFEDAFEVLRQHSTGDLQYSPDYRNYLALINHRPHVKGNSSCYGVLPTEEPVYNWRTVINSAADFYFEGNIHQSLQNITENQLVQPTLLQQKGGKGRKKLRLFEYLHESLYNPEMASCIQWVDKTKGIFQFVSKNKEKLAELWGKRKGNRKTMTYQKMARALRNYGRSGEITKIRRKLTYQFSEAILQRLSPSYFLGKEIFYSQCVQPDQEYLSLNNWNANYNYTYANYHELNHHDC
# How it was run: as §1
# ELF4 = ELF4 (Homo sapiens, UniProt Q99607 1-663)
# ELF4, sequence (Q99607 whole entry): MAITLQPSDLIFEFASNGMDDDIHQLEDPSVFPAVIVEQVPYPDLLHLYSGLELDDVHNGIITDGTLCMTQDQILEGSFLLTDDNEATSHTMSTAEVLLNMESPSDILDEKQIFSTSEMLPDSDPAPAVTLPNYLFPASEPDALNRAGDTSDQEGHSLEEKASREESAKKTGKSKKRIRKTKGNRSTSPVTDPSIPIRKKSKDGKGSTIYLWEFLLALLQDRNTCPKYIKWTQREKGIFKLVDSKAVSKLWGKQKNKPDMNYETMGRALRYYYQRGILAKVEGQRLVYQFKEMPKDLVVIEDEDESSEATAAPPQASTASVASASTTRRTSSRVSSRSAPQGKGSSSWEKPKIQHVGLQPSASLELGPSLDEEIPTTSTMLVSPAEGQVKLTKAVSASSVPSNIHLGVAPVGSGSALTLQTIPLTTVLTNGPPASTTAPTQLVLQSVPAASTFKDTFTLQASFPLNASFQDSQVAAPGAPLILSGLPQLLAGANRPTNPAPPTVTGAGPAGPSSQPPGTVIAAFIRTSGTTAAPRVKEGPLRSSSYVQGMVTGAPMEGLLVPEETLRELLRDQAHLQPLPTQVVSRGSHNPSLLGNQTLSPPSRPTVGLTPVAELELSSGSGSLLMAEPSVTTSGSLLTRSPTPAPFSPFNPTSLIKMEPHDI
# How it was run: as §1
# ELK4 = molecular target: T9, ELK4 (Homo sapiens, UniProt P28324-2 1-405)
# T9 sequence: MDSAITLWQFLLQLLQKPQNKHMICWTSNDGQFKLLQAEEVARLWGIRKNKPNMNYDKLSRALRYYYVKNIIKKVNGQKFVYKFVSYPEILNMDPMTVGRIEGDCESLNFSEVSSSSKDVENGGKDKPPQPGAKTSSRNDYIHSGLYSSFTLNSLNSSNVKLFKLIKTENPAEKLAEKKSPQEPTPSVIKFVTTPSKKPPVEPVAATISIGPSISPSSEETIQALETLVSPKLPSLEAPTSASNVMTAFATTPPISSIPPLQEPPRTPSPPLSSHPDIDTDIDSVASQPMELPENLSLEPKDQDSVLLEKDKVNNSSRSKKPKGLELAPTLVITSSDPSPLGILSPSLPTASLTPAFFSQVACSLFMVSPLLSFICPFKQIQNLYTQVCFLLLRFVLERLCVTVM
# How it was run: as §1
# ETV2 = molecular target: T10, ETV2 (Homo sapiens, UniProt O00321 1-342)
# T10 sequence: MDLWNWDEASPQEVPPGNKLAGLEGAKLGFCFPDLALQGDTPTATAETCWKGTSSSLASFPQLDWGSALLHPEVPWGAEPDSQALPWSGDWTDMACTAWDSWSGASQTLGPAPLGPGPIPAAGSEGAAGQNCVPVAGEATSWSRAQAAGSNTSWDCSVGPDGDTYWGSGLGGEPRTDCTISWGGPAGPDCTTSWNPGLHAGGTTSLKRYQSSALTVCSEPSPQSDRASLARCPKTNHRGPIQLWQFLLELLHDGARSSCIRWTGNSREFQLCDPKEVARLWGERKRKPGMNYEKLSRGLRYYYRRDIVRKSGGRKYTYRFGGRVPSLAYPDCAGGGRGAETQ
# How it was run: as §1
# ELF3 = molecular target: T11, ELF3 (Homo sapiens, UniProt P78545 1-371)
# T11 sequence: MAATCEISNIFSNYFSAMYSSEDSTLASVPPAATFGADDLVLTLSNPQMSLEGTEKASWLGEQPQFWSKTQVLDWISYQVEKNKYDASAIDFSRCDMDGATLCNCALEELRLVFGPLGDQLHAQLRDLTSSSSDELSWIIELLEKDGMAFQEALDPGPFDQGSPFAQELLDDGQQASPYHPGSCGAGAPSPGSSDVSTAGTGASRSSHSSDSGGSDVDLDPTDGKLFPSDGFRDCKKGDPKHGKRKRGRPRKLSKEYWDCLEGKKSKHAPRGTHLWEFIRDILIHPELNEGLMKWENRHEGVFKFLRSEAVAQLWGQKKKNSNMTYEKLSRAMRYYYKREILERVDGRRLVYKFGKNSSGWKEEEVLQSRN
# How it was run: as §1
# ETV1 = ETV1 (Homo sapiens, UniProt P50549 1-477)
# ETV1, sequence (P50549 whole entry): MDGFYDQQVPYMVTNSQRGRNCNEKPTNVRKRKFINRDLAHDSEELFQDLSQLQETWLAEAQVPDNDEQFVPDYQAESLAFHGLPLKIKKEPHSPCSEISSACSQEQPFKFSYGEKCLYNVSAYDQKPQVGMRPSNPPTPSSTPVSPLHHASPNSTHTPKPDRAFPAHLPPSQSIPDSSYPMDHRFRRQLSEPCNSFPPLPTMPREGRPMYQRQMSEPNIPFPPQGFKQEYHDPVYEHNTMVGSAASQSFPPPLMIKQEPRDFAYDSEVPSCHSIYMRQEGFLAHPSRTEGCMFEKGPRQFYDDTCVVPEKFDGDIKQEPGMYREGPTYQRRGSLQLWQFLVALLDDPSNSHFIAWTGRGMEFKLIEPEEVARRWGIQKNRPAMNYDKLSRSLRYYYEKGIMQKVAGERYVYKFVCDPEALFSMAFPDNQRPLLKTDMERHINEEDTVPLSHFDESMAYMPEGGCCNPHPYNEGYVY
# How it was run: as §1
sequence,measurement,setting,value
CGTACC,binding signal,FLI1,"1.24 fold enrichment (6-mer frequency, TF over GST control)"
same,binding signal,ELK1,"1.15 fold enrichment (6-mer frequency, TF over GST control)"
same,binding signal,GABPA,"1.18 fold enrichment (6-mer frequency, TF over GST control)"
same,binding signal,ERG,"1.12 fold enrichment (6-mer frequency, TF over GST control)"
same,binding signal,ELF1,"1.15 fold enrichment (6-mer frequency, TF over GST control)"
same,binding signal,EHF,"1.15 fold enrichment (6-mer frequency, TF over GST control)"
same,binding signal,SPI1,"1.14 fold enrichment (6-mer frequency, TF over GST control)"
same,binding signal,SPIB,"1.12 fold enrichment (6-mer frequency, TF over GST control)"
same,binding signal,ELK3,"1.21 fold enrichment (6-mer frequency, TF over GST control)"
same,binding signal,FEV,"1.19 fold enrichment (6-mer frequency, TF over GST control)"
same,binding signal,ETV5,"1.17 fold enrichment (6-mer frequency, TF over GST control)"
same,binding signal,SPIC,"1.14 fold enrichment (6-mer frequency, TF over GST control)"
same,binding signal,ELF4,"1.17 fold enrichment (6-mer frequency, TF over GST control)"
same,binding signal,ELK4,"1.18 fold enrichment (6-mer frequency, TF over GST control)"
same,binding signal,ETV2,"1.15 fold enrichment (6-mer frequency, TF over GST control)"
same,binding signal,ELF3,"1.25 fold enrichment (6-mer frequency, TF over GST control)"
same,binding signal,ETV1,"1.26 fold enrichment (6-mer frequency, TF over GST control)"

# From publication PMC7862700, “An all-to-all approach to the identification of sequence-specific readers for epigenetic DNA modifications on cytosine”
